We go through 195 variants from a collection of fitness landscapes (doi:10.1126/science.1257360).

Over roughly 140,000 sequences, “enrichment ratio after two sorts for PhoP signalling” has its median near 0; the highest 2% begin near 11. For the sample, the highest values were picked, then their nearest neighbours and some sequences at random.

B1: PhoQ; a variant is named by its letters at X, in order, P23837 (parent)
chain: MKKLLRLFFPLSLRVRFLLATAAVVLVLSLAYGMVALIGYSVSFDKTTFRLLRGESNLFYTLAKWENNKLHVELPENIDKQSPTMTLIYDENGQLLWAQRDVPWLMKMIQPDWLKSNGFHEIEADVNDTSLLLSGDHSIQQQLQEVREDDDDAEMTHSVAVNVYPATSRMPKLTIVVVDTIPVELKSSYMVWSWFIYVLSANLLLVIPLLWVAAWWSLRPIEALAKEVRELEEHNRELLNPATTRELTSLVRNLNRLLKSERERYDKYRTTLTDLTHSLKTPLXXLQXXLRSLRSEKMSVSDAEPVMLEQISRISQQIGYYLHRASMRGGTLLSRELHPVAPLLDNLTSALNKVYQRKGVNISLDISPEISFVGEQNDFVEVMGNVLDNACKYCLEFVEISARQTDEHLYIVVEDDGPGIPLSKREVIFDRGQRVDTLRPGQGVGLAVAREITEQYEGKIVAGESMLGGARMEVIFGRQHSAPKDE

The experiment covers variants of B1. Description: enrichment ratio after two sorts for PhoP signalling (ratio (wild type AVST 3.29)); higher = more functional. To be noted: with PhoP (E. coli).
In the case of EERG, the enrichment ratio was no more than 0.25. For the variant WYHV, the enrichment ratio was no more than 0.25. In the case of FLNY it was no more than 0.25; in that of FECS, 19.8; in that of SLCG, 6.01. In the case of SECG it was 13.7; in that of SRCV, 5.55. For SECV, the enrichment ratio came to 24.5.

Turning to FECA, the enrichment ratio was no more than 0.25. Regarding SEYV, the enrichment ratio was found to be 5.27.

With SRCG, the enrichment ratio is no more than 0.25. In the case of FECI it was 3.72; in that of MMWP, no more than 0.25; in that of LWRR, no more than 0.25. In the case of YSRA it was no more than 0.25; in that of QHHS, no more than 0.25.

Regarding DQIV, the enrichment ratio was no more than 0.25. With GVST, the enrichment ratio is no more than 0.25. Regarding GIST, the enrichment ratio is 8.78. In the case of LNST it was no more than 0.25; in that of MEST, 5.63; in that of MNST, no more than 0.25. In the case of GNST it was 15.1; in that of GESK, no more than 0.25; in that of TNST, 12.6. In the case of GEST it was 16.9; in that of ARCL, 4.81; in that of GDEI, no more than 0.25. Regarding EMQY, the enrichment ratio was no more than 0.25. In the case of PNEV it was no more than 0.25. In the case of IGRG it was no more than 0.25. In the case of IFWY it was no more than 0.25; in that of SWHL, 0.549. For the variant HMCK, the enrichment ratio was no more than 0.25. In the case of STWG it was no more than 0.25; in that of TTWG, 12.2; in that of YTDF, no more than 0.25. In the case of CKMF it was 38.2; in that of TTDF, 16.9. In the case of YTSF it was no more than 0.25; in that of CKAF, no more than 0.25; in that of KQSF, no more than 0.25. As to CTDF, the enrichment ratio is no more than 0.25. In the case of YTWG it was no more than 0.25; in that of TTSF, 13.7.

Regarding CKFF, the enrichment ratio is no more than 0.25. In the case of HDWN it was no more than 0.25; in that of LGQF, no more than 0.25; in that of TLMP, no more than 0.25. In the case of DGEM it was no more than 0.25; in that of EYIG, no more than 0.25.

Turning to LWNR, the enrichment ratio is no more than 0.25. For the variant GEFD, the enrichment ratio was no more than 0.25. In the case of SQIR it was no more than 0.25; in that of MDDP, no more than 0.25. In the case of TTMF it was 20.9; in that of RIMF, no more than 0.25; in that of QVHF, 0.315. On to QVDF, for which the enrichment ratio worked out at 15.1. In the case of TTEL it was 16.6; in that of TTYI, 6.16; in that of TTHF, 11.8. In the case of NVDF it was no more than 0.25; in that of YTEL, no more than 0.25; in that of THMF, 9.68. Regarding TTPA, the enrichment ratio is no more than 0.25. In the case of TTPS it was no more than 0.25; in that of PVYQ, no more than 0.25; in that of GLRF, no more than 0.25. In the case of VHDP it was no more than 0.25; in that of NRQL, no more than 0.25. In the case of DQAF it was no more than 0.25; in that of KQIG, no more than 0.25; in that of WLRY, no more than 0.25. For STWN, the enrichment ratio is no more than 0.25. In the case of NHDF it was no more than 0.25.

Turning to GTQF, the enrichment ratio was no more than 0.25. In the case of YTWN it was no more than 0.25; in that of YTAF, no more than 0.25. In the case of SHDF it was no more than 0.25; in that of YTQF, no more than 0.25. In the case of TTQF it was 22.7; in that of TTWN, 15.1. Consider THDF, for which the enrichment ratio was 11.6. On to TTAF, for which the enrichment ratio amounted to 14. In the case of LTAF it was no more than 0.25; in that of RKCR, no more than 0.25; in that of QNKW, no more than 0.25. In the case of YVTW it was no more than 0.25; in that of DWIG, no more than 0.25. In the case of ERDP it was no more than 0.25. On to VGHC, for which the enrichment ratio is no more than 0.25. Turning to NFWG, the enrichment ratio is no more than 0.25. In the case of KTWY it was no more than 0.25. In the case of TTSA it was 11.5; in that of YTGL, no more than 0.25. As to YTWS, the enrichment ratio was no more than 0.25.

Regarding TTWI, the enrichment ratio turned out to be 9.7. TTYN: the enrichment ratio amounted to 12.5. With KQSA, the enrichment ratio was no more than 0.25. In the case of KSYN it was no more than 0.25; in that of WIYN, no more than 0.25; in that of TTGL, 12.3. In the case of YTSA it was no more than 0.25; in that of STGL, 9.48.

TTWS: the enrichment ratio came to 11.9.

For IEKA, the enrichment ratio is no more than 0.25. In the case of RHPA it was no more than 0.25. For the variant PCEP, the enrichment ratio was no more than 0.25.

In the case of MEYV, the enrichment ratio is 5.49. In the case of WFPG it was no more than 0.25; in that of TMFD, no more than 0.25; in that of AHCM, 9.33. In the case of THSS it was 8.94; in that of AKKL, no more than 0.25; in that of YGCL, 2.74. Regarding YHQH, the enrichment ratio is no more than 0.25.

Consider TTHN, for which the enrichment ratio amounted to 15.7. In the case of NVHI it was no more than 0.25. Consider LTGF, for which the enrichment ratio is no more than 0.25.

WIMF: the enrichment ratio was no more than 0.25. In the case of YTHN it was no more than 0.25; in that of KSHN, no more than 0.25; in that of TTGF, 17.1. In the case of YTHI it was no more than 0.25. In the case of CTMF, the enrichment ratio was determined as 25.7. As for YTMF, the enrichment ratio stood at 5.8.

On to TTHI, for which the enrichment ratio was found to be 11.5. In the case of YTGF it was no more than 0.25; in that of WRNH, no more than 0.25; in that of PTGD, no more than 0.25. In the case of HQVK it was no more than 0.25; in that of VNRG, no more than 0.25; in that of GRVA, no more than 0.25. In the case of FSSR it was no more than 0.25; in that of SFVK, no more than 0.25.

For the variant IYPH, the enrichment ratio was no more than 0.25. In the case of WNMY it was no more than 0.25; in that of TKMF, 11.5.

PTMF: the enrichment ratio was no more than 0.25. In the case of WIMS it was no more than 0.25. For YTMS, the enrichment ratio was no more than 0.25.

For the variant TTMS, the enrichment ratio was 26.8. In the case of MEMF it was 0.449. In the case of GTYD it was no more than 0.25; in that of SAKT, no more than 0.25. In the case of FGAP it was no more than 0.25; in that of FCVG, no more than 0.25; in that of RGTF, no more than 0.25. AISV: the enrichment ratio came to 15.9. Take TISV: the enrichment ratio worked out at 12.8. In the case of WISV it was no more than 0.25; in that of ADSV, 4.14.

For the variant RISV, the enrichment ratio was no more than 0.25. In the case of VHSV it was no more than 0.25; in that of IHWP, no more than 0.25; in that of WMPW, no more than 0.25. In the case of DDPW it was no more than 0.25; in that of WIPR, no more than 0.25. In the case of GRSL it was no more than 0.25. For the variant TCIV, the enrichment ratio is no more than 0.25.

HCMH: the enrichment ratio was no more than 0.25.

With TCMD, the enrichment ratio was no more than 0.25. For TCWV, the enrichment ratio came to 2.38. In the case of TCMS it was 10.9; in that of TCMA, 15.5.

In the case of KCMA, the enrichment ratio was no more than 0.25.

With KCMH, the enrichment ratio was no more than 0.25. In the case of FCMA it was 5.8. In the case of TCMV it was 14.6; in that of TCMI, 15; in that of TCMH, 15.1. In the case of FRCS it was no more than 0.25; in that of HLCG, no more than 0.25; in that of TQVV, 4.23. Consider LDFE, for which the enrichment ratio was no more than 0.25.

For SIYM, the enrichment ratio stood at 0.397. Take FWIR: the enrichment ratio is no more than 0.25. In the case of LPTL it was no more than 0.25; in that of AFEF, no more than 0.25; in that of SVVF, no more than 0.25. In the case of FPHE it was no more than 0.25; in that of TYMF, no more than 0.25; in that of TCNV, 16.2. In the case of KSNV it was no more than 0.25. Take TCMF: the enrichment ratio came to 26.2. In the case of FCMF it was 0.805; in that of TCVG, no more than 0.25. In the case of VCTG it was 0.404. In the case of TCMG it was 11.4; in that of KCTG, no more than 0.25; in that of TCTG, 20. As for KCNV, the enrichment ratio is no more than 0.25. In the case of TCIG it was no more than 0.25; in that of IPQW, no more than 0.25.
